Most compounds without a hit are left out; they make up all but 2.7% or so of the library.
KDM5B inhibitor – inhibitors of human KDM5B histone demethylase | Q9UGL1 | KDM5B demethylase, FDH-coupled NADH fluorescence (FDH is formaldehyde dehydrogenase) | Potency, µM (series often up to 57.7 µM), hits mostly inhibitors | 220,000 compounds, 2.6% hits | AID 1347165; active = well fitted inhibition curve with a large enough effect; inconclusive = small, poorly fitted or top-dose-only effect; inactive = no such curve, though single readings can be large or run the other way; also: nearly all actives have a fitted effect of over 70% in size
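Here, H3K4me3 peptide (12.5 µM in substrate mix) is demethylated by KDM5BΔAP, 200 nM final, after 10 min compound exposure. Formaldehyde product is coupled through FDH (0.25 U/mL in mix) to NADH fluorescence; 30-min ΔRFU feeds dose-response curves.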
IP6K1 inh – blocks human inositol hexakisphosphate kinase 1; Q92551; IP6K1 kinase, ADP-Glo luminescence, 2 h; stronger effect = lower value; activity change, % (series mostly up to about 58 µM); 140,000 compounds, 0.81% hits; AID 1645851; in the data active = activity change below about -25%
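ADP-Glo luminescence measures ADP made by human IP6K1 during a 2 h RT reaction with ATP/IP6 (mix at 1.3 mM/130 uM); top library doses 57.5 and 19.1 uM final.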
Each line names hits and unclear results; the compound was inactive in the other large screens.

Cc1c(CN(C)C(=O)Cn2nc(C(F)(F)F)c(Cl)c2C)cnn1C	none (no result: IP6K1 inh)
COCCN(C)C[C@@H]1CN(C(=O)c2c(-c3ccccc3)ccnc2C)C[C@@H]1CO	none
Cc1ccccc1-c1nccc2c(=O)cc(-c3ccncc3)oc12	KDM5B inhibitor inconclusive
COc1ccc(CC(=O)N2CCC(Oc3ncccc3C(=O)N3CCCCC3)C2)cc1 (stereo unspecified)	KDM5B inhibitor inconclusive
O=C(Nc1cc(-c2cccc(F)c2)no1)c1noc2c1COc1ccccc1-2	none (no result: IP6K1 inh)
COc1cc(NC(=O)Cn2c(NCc3ccccc3)nc3ccccc32)cc(OC)c1	none (no result: IP6K1 inh)
Cn1ccnc1-c1ccc(N2CC[C@](C)(O)[C@@H](O)C2)nn1	KDM5B inhibitor inconclusive
c1ccc(-c2nn3c(-c4ccc5ccccc5n4)nnc3s2)cc1	none (no result: IP6K1 inh)
CCCn1cc(-c2ccncc2)cc1C(=O)NCc1cccc(F)c1	KDM5B inhibitor 25µM
Cc1cc(C[C@@H]2COC[C@@H]2NC(=O)c2cc(CC(C)C)nc(N)n2)on1	KDM5B inhibitor 32µM
CC1Oc2ccc(NS(=O)(=O)c3cccc(Cl)c3)cc2CN(Cc2ccccc2Cl)C1=O (stereo unspecified)	KDM5B inhibitor inconclusive
C#CCNC(=O)C[C@@H]1c2nc(NC(=O)c3ccc(C(C)(C)C)cc3)sc2C[C@@H]2[C@](C)(CO)[C@H](O)CC[C@]21C	KDM5B inhibitor 32µM
COc1ccc(-c2nc3c(c(=O)[nH]2)CCN(C(=O)Nc2ccc(C)cc2C)C3)cc1	KDM5B inhibitor 25µM
Cc1cc(C)nc(N2CCN(C(=O)C3CCN(CC(N)=O)CC3)CC2)n1	KDM5B inhibitor 28.2µM
COCCNc1nc2c(S(=O)(=O)c3ccc(C)cc3)nnn2c2ccccc12	KDM5B inhibitor 79.4µM
C[S+](=O)([O-])NCCn1ccc2cc(OC3CCN(C(=O)C4CCCC4)CC3)cnc21	KDM5B inhibitor 35µM
CSC(=S)N/N=C1/CCc2ccccc21	none (no result: IP6K1 inh)
CCOC(=O)c1cccc(NC(=O)[C@H](C(C)C)n2nnc3ccccc3c2=O)c1	none (no result: IP6K1 inh)
COc1ccc(C(=O)Nc2ccc3[nH]ccc3c2)cc1	none (no result: IP6K1 inh)
O=c1c2c(n(Cc3cccnc3)n1-c1ccccc1)CN(Cc1ccc(O)cc1)CC2	KDM5B inhibitor inconclusive
Cc1cc(-c2cc3[nH]ccc3c(C(=O)NCc3c(C)cc(C)[nH]c3=O)n2)ccn1	KDM5B inhibitor 11µM
CCOC(=O)CCCOc1cccn2c(=O)c(-c3cc(C)n(-c4cccc(C)c4)n3)c(C)nc12	KDM5B inhibitor 28µM
O=C(c1cc2ccccc2oc1=O)N1CCc2ccccc2C1	none (no result: IP6K1 inh)
O=C(NCc1ccc(C(F)(F)F)cc1)C1CCCN(c2nccc(Nc3ccccc3F)n2)C1 (stereo unspecified)	none (no result: KDM5B inhibitor)
Cc1ccc(NC(=O)CSc2nc3ccncc3[nH]2)cc1F	none (no result: IP6K1 inh)
COc1ccc(OC)c(C2C(C(=O)c3ccco3)=C(O)C(=O)N2c2nc3ccc(C)cc3s2)c1 (stereo unspecified)	none (no result: IP6K1 inh)
Cc1cc(C[C@@H]2COC[C@@H]2NC(=O)c2ccccc2-c2ccc(F)cc2)on1	none
CCOc1ccc(NC(=O)COC(=O)c2sc3ccccc3c2Cl)cc1	none (no result: IP6K1 inh)
Cn1cc(-c2cnc(Nc3ccc(N4CCOCC4)cc3)c3c2CCO3)cn1	KDM5B inhibitor inconclusive
Cn1cc(CNc2ccc(-c3nc(CCCc4ccccc4)no3)cn2)cn1	KDM5B inhibitor 31.6µM
CC(C)NC(=O)N1CCNc2cnc(Nc3cccc(F)c3)nc2C1	KDM5B inhibitor 31.6µM
Cc1noc(C)c1-c1cc2cc(CO)oc2c(-c2ccc([S+](C)(=O)[O-])cc2)n1	KDM5B inhibitor 35.5µM
O=C(NC1CCCCC1)C1(CCO)CC12CCN(c1ncccn1)CC2 (stereo unspecified)	none (no result: KDM5B inhibitor)
CN(C)CCCNCCc1ccccc1	none (no result: IP6K1 inh)
COc1ncccc1-c1cnc2[nH]cc(CC(=O)Nc3cc(C)nn3C)c2c1	KDM5B inhibitor 40µM
CC(C)c1noc(-c2ccccc2OCC(=O)NC(C)c2ccc(Cl)cc2)n1 (stereo unspecified)	none (no result: IP6K1 inh)
COc1ccc(-n2nc3n(c2=O)CCN(Cc2ccc(C#N)cc2)C3)cc1	KDM5B inhibitor inconclusive
C[S+](=O)([O-])N1CCC(Cn2ccc3c(N4CCOCC4)nc(-c4ccccc4F)cc32)CC1	KDM5B inhibitor inconclusive
CN1C[C@@H]2[C@H](c3ccccc31)[C@@H](CO)[C@@H](c1ccccc1)N2C(=O)c1ccno1	none (no result: KDM5B inhibitor)
COc1ccc(C(=O)N2CCc3[nH]nc(C(=O)NCCCc4ccccc4)c3C2)cc1	none (no result: KDM5B inhibitor)
c1csc(-c2nc3ccncc3[nH]2)c1	KDM5B inhibitor 31.6µM
O=[S+]([O-])(NC1CCN(c2ccc3nnc(C4CC4)n3n2)C1)c1ccccc1 (stereo unspecified)	none (no result: KDM5B inhibitor)
COc1ccc(CCNC(=O)c2ccc3nc(C)cn3c2)cc1	KDM5B inhibitor 28.2µM
Cc1nc2scc(CC(=O)NCCC(C)C)n2c(=O)c1-c1cc(C)n(-c2ccc(F)cc2)n1	KDM5B inhibitor 28µM
COc1ccc(-c2ccnc3nc(C(C)C)nn23)cc1	KDM5B inhibitor 25.1µM
O=C1CC(c2ccccc2)N(Cc2ccc(F)cc2F)CCCCCCN1 (stereo unspecified)	none
COCC(=O)Nc1nc2c(s1)C[C@@H]1[C@](C)(CO)[C@H](O)CC[C@@]1(C)[C@@H]2CC(=O)N1CCC(C)CC1	none
Cc1nn(-c2ccccc2)c2c1C(C(C)C)N(C1CCN(C(=O)c3ccccc3Cl)CC1)C2=O (stereo unspecified)	none (no result: KDM5B inhibitor)
O=C(NCC1CCN(c2cc(-c3ccccc3)[nH]n2)CC1)c1ccc2nc[nH]c2c1	none
Cc1noc(-c2cn(C3CCCN(C(=O)c4cccc5[nH]ccc45)C3)nn2)n1 (stereo unspecified)	KDM5B inhibitor 20µM
Cc1[nH]nc(C(=O)N[C@@H]2COCC[C@@H]2OCc2ccccc2)c1Cl	none
CCCCc1ccc(NN)c(I)c1	none (no result: IP6K1 inh)
CN1CCCC1CCNc1nccc(-c2cnn(-c3ccccc3F)c2)n1 (stereo unspecified)	KDM5B inhibitor 28µM
Cc1c(C#N)c(NC(=O)CSc2nnc(C3CC3)n2-c2ccccc2)n(Cc2ccco2)c1C	none (no result: IP6K1 inh)
Cc1ccsc1CCNS(=O)(=O)c1ccc2c(c1)NC(=O)CC(C)S2 (stereo unspecified)	none (no result: IP6K1 inh)
COc1ccc(NC(=O)Cc2c[nH]c3ncc(-c4cnn(C)c4)cc23)cn1	KDM5B inhibitor inconclusive
Cc1ccc(NCc2cccn2-c2nnc(N3CCC(C(=O)NCc4ccc(OC(C)C)cc4)CC3)s2)cc1	KDM5B inhibitor inconclusive
COc1ccc(-c2nc3c(c(=O)[nH]2)CCN(C(=O)COc2ccc(F)c(F)c2)C3)cc1	KDM5B inhibitor 22µM
CCc1ncc(-c2c(-c3ccccc3)ncn2CCCOc2cccnc2)cn1	none
O=C(NC1CC1)c1cnn2ncccc12	KDM5B inhibitor 32µM
Cc1ccc(C(=O)OC(C)C(=O)N2CCc3ccccc32)cc1S(=O)(=O)N1CCCCC1 (stereo unspecified)	none (no result: IP6K1 inh)
CN1CCN(c2ccc3ncn(-c4cccnc4)c(=O)c3n2)CC1	KDM5B inhibitor 35µM
Cc1cccc(-c2cccc(CN3CCC(NC(=O)c4ccccc4F)CC3)c2)c1	none (no result: KDM5B inhibitor)
COc1ccccc1C(=O)NCc1nnc2cc(-c3nc(C(C)C)no3)ccn12	KDM5B inhibitor 22µM
COc1cc(/C=C/C(=O)OCC(=O)N(C2=CCCCC2)C2CC2)ccc1OC(F)F	none (no result: IP6K1 inh)
O=C(Nc1ccc(Cl)cc1Cl)c1ccn2cncc2c1	KDM5B inhibitor 35.5µM
